Common to all, as to assay: NCI-60 one-dose screen, 48 h (100 = growth as untreated, 0 = no growth, -100 = all killed)
Common to all, as to conditions: 10 µM unless noted

For assay [1], the system named is NCI-H23 lung.
For assay [2], the system named is NCI-H226 lung.
Assay [3] deals with NCI-H322M lung.
In assay [4] the test system is HOP-62 NSCLC.
For assay [5], the system named is NCI-H460 lung.
The subject of assay [6] is HOP-92 NSCLC.
Assay [7] has as its system NCI-H522 lung.
Assay [8] concerns A549/ATCC NSCLC.
The test system of assay [9] is 786-0 renal.
Assay [10] concerns COLO 205 colon.

About 83,000 compounds went through this panel and 20% of them were active in at least one assay; those are over-represented in the sample as a whole.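 Interpretation: 100, growth as untreated; towards 0, rising growth inhibition; 0, no net growth; 0 to -100, cell death. Compounds scoring below 10 were considered active.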 A number with no mark means an inactive call. The source made the active and inactive calls.

Take `Cc1ccc(-c2nc(N3CCN(CC(=O)Nc4ccc(Cl)c(C(F)(F)F)c4)CC3)c3ccccc3n2)cc1`: the growth in [1] was 92.5%; in [2], 90.3%; in assay [3], 87.3%; in assay [4] it was 98.6%; in assay [5], 92.7%; in [6], 96.5%. For the same molecule, the growth was 81.6% in assay [7], 75.8% in assay [8], 91.1% in [9] and 86.3% in assay [10].

With `COc1cc(C(=O)c2cnc(-c3c[nH]c4cccc(C)c34)[nH]2)cc(OC)c1OC`, the growth is 24% in [1]; 57% in [2]; 40.3% in assay [3]; 36.2% in assay [4]; 3.6% (active) in assay [5]; 5.73% (active) in assay [6]. Besides, the growth in assay [7] is -4.91% (active); in [8] it was 20.4%; in [9], 10.4%; in assay [10], -29.3% (active).

Consider `CCOC(=O)CCN(C(=O)Nc1ccccc1)C1CCCCC1`, for which the growth was 102% in assay [1]; 115% in assay [2]; 110% in assay [3]; 86.8% in assay [4]; 102% in [5]; 111% in [6]. The growth in assay [7] is 99.2%; in assay [8] it was 132%; in assay [9], 91.5%; in assay [10], 139%.

On to `CCCCNC(=O)Oc1ccc(/C(=C(\C)c2ccc(Cl)cc2)c2ccc(OCCN(CC)CC)cc2)cc1`, for which the growth in assay [1] was 85.6%; in [2] it was 103%; in assay [3], 87.9%; in assay [4], 74.3%; in [5] it was 72.6%; in assay [6], 67.2%. In addition, the growth in assay [7] was 98.4%; in [8] it was 61.6%; in [9], 59.2%; in assay [10], 63.3%.

Take `CSc1ccc2c(c1)c(CCN)c(C)n2Cc1ccc(Cl)c(Cl)c1`: the growth was -89.7% (active) in assay [1]; -59.8% (active) in assay [2]; -83% (active) in [3]; -78.2% (active) in [4]; -70.6% (active) in assay [5]; -91.6% (active) in assay [6]. The growth in assay [7] is -76.5% (active); in assay [8] it was -77.9% (active); in [9], -76.1% (active); in assay [10] it was -75.8% (active).

As for `CCCCn1c(-c2ccc(C(=O)O/N=C(\N)c3ccc(OC)cc3)cc2)nc(-c2ccccc2)c1-c1ccccc1`, the growth in [1] was -41.9% (active); in [2] it was 69.5%; in assay [3], 62.3%; in assay [4] it was 11.7%; in [5], -32.3% (active); in assay [6] it was -68.7% (active). The growth is -63.2% (active) in assay [7], -31.7% (active) in [8], -63.9% (active) in assay [9] and 0.164% (active) in assay [10].

Turning to `COc1ccc2nc(NCCCNCCO)c3sc4ccc(F)cc4c(=O)c3c2c1`, the growth in assay [1] is 62.7%; in assay [2] it was 87.9%; in assay [3] it was 67.8%; in [4] it was 74%; in assay [5], -72.8% (active); in [6] it was 12.2%. Further, the growth in [7] is 45.6%; in assay [8], 49.2%; in assay [9] it was 56.7%; in assay [10], -49.3% (active).

On to `COc1ccc(S(=O)(=O)n2c3ccccc3n3ncc(-c4nnc(C)o4)c23)cc1`, for which the growth in assay [1] is 31.7%; in assay [2], 55.7%; in assay [3], 49%; in assay [4], 37.3%; in [5] it was 14.2%; in assay [6], 66%. The growth in assay [7] is 31.2%; in [8], 27.4%; in assay [9], 42.7%; in [10], 7.03% (active).

As to `COc1cccc(-c2nc(-c3ccc(NS(=O)(=O)c4ccccc4)cc3)[nH]c2-c2ccnc(Br)c2)c1`, the growth in assay [1] was 25.8%; in assay [2], 37.3%; in [3], 32.4%; in [4], 26.5%; in [5], 16.7%; in assay [6], 24.5%. Further, the growth is 20.7% in assay [7], 29% in assay [8], 20% in [9] and 35.5% in [10].

With `COc1cc(-c2nc3sccn3c2-c2ccnc(NCCCNS(=O)(=O)c3ccc(F)cc3)n2)ccc1F`, the growth in [1] is 52.6%; in assay [2] it was 52.1%; in assay [3], 102%; in [4], 90.2%; in assay [5], 79.5%; in assay [6] it was 79.4%. Besides, the growth was 47.7% in assay [7], 83.2% in [8], 96.7% in assay [9] and 56.9% in [10].

As for `Cc1cc2nc3ccc(N=Nc4ccc(N(C)C)cc4)cc3n(-c3ccccc3)c-2cc1=N`, the growth in [1] was -45.8% (active); in assay [2] it was -81.3% (active); in [3] it was -96.6% (active); in [4] it was -55.9% (active); in assay [5], -58.1% (active); in assay [6], -70.3% (active). In addition, the growth was -73.8% (active) in [7], -75.4% (active) in assay [8], -61.9% (active) in assay [9] and -86.8% (active) in assay [10].

Turning to `Cc1ccc(-c2nc(N3CCN(C(=O)Nc4ccc(Cl)c(C(F)(F)F)c4)CC3)c3ccccc3n2)cc1`, the growth is 78.1% in [1]; 78.7% in assay [2]; 64.3% in assay [3]; 79.2% in assay [4]; 81.1% in assay [5]; 82% in assay [6]. In addition, the growth in assay [7] is 69.9%; in [8], 64%; in assay [9], 81.3%; in [10] it was 89.6%.

As for `COc1ccc(C(=O)/C=C/c2sc(Cl)nc2Cl)cc1`, the growth is 8.44% (active) in assay [1]; 40.7% in [2]; 93.1% in assay [3]; 68.3% in [4]; 29.5% in assay [5]; 32.8% in assay [6]. Besides, the growth is 19.1% in assay [7], 78.1% in assay [8], 18.5% in [9] and 1.55% (active) in [10].
